The panel holds about 83,000 compounds, 20% with a hit somewhere; the sample as a whole holds those more often.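 Percent growth is the endpoint: 0 to 100 indicates growth inhibition (40 means 60% inhibition), 0 means no net growth, and negative values indicate cell death.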 Values without a mark were called inactive. Calls of active or inactive are those of the source. Rule for the calls: active = growth percent below 10; inactive = the rest.

Common to all, as to assay: NCI-60 one-dose screen, 48 h (100 = growth as untreated, 0 = no growth, -100 = all killed)
Common to all, as to conditions: 10 µM

For test [1], the system named is NCI-H226 lung.
For test [2], the system named is NCI-H322M lung.
Test [3] has as its system HOP-62 NSCLC.
For test [4], the system named is NCI-H460 lung.
The test system of test [5] is NCI-H522 lung.
The test system of test [6] is A549/ATCC NSCLC.
In test [7] the test system is 786-0 renal.
Test [8] deals with COLO 205 colon.
Test [9] has as its system HOP-92 NSCLC.

Take `COc1cc2c3c(n(C)c(=O)c2cc1OC)-c1cc2c(cc1C3=O)OCO2`: the growth in [1] is 66.9%; in [2] it was 89.9%; in [3], 45.1%; in test [4], 29.3%; in test [5] it was 1.48% (active); in [6], 81.8%. In addition, the values for the growth in test [7] and in test [8] were 77.1% and 72.5%, respectively.

With `Cc1cccc([N+](=O)[O-])c1Cl`, the growth in test [1] was 98.2%; in test [2] it was 105%; in test [3] it was 103%; in [4], 108%; in test [5], 116%; in test [6], 104%. Further, the growth in test [7] was 102%; in [8], 109%.

Take `CCOc1ccc(Br)cc1/C=N\N=C\c1cc(Br)ccc1OCC`: the growth in test [1] was 97.6%; in [2], 111%; in [3], 108%; in test [4], 103%; in test [9], 92.2%; in test [5], 104%. The growth in test [6] is 104%; in test [7] it was 105%; in test [8] it was 119%.

As to `O=[N+]([O-])c1ccc(S(=O)(=O)NN=C2CCCCC2)cc1`, the growth is 108% in test [2]; 99.5% in [3]; 121% in [4]; 96.7% in test [9]; 93.9% in test [6]; 103% in test [7]. For the same compound, the growth in [8] was 102%.

As for `CN(C)c1nc2c([nH]1)c(=O)n(C)c(=O)n2C`, the growth in [1] was 81.2%; in test [2] it was 105%; in [4] it was 103%; in test [5] it was 73.1%; in test [6], 92.2%; in test [7], 105%.

For the compound `Cc1c(O)cccc1O`, the growth was 93.4% in [1]; 90.3% in [2]; 92% in test [3]; 114% in test [4]; 73.1% in [5]; 122% in test [6]. Further, the growth in test [7] is 102%; in test [8] it was 116%.

Consider `C=CC(O)CCC` (configuration not stated), for which the growth in test [1] was 115%; in [2], 103%; in test [3] it was 110%; in test [4], 104%; in [5], 99.6%; in test [6], 91.5%. For the same compound, the results for the growth in test [7] and in [8] were 105% and 119%, respectively.

In the case of `CCCCC(=O)c1ccc(OC)cc1`, the growth in test [1] was 99.7%; in test [2], 111%; in test [3] it was 112%; in [4], 104%; in [5] it was 91.2%; in test [6], 97.4%. Further, the growth is 96.2% in test [7] and 118% in [8].

On to `O=C1c2ccccc2C(=O)c2c1ccc(C(=O)O)c2[N+](=O)[O-]`, for which the growth in [1] was 107%; in [2], 105%; in test [3] it was 97.2%; in [4] it was 109%; in test [5] it was 97%; in [6], 103%. The growth in test [7] was 106%; in test [8], 108%.

With `COC(=O)c1ccc(NC(=O)CCl)cc1`, the growth in test [1] was 118%; in [2], 95.7%; in [3], 88.5%; in test [4] it was 47.5%; in [6], 79.2%; in [7], 93.5%. The growth in test [8] is 103%.

As to `O=C(O)[C@@H]1[C@H]2C[C@H]3c4[nH]c5ccccc5c4CCN3C[C@@H]2CC[C@@H]1O`, the growth was 103% in test [1]; 110% in test [2]; 121% in [4]; 18.2% in test [5]; 101% in test [6]; 76% in [7]. The growth in test [8] was 123%.

Take `O=C(O)/C=C/c1ccc2c(c1)CCC2`: the growth in test [1] was 105%; in [3], 94.6%; in [4], 103%; in test [6] it was 106%; in [7], 101%; in [8] it was 105%.

For `CC(CC(=O)c1ccccc1)c1ccccc1` (configuration not stated), the growth was 98.4% in [1]; 90.6% in test [2]; 119% in [3]; 104% in test [4]; 84.1% in test [5]; 96.8% in test [7]. Further, in test [8], the growth is 123%.

(Values after PubChem BioAssay (NCI).)
